# Assay results published in PubChem BioAssay (EPA / NIEHS).
# Active and inactive are the calls of the source. The calls were made as follows: active = hit-call score of the fitted dose curve at least 0.9, where 1 is the maximum; inactive = score below 0.9.
# Assay: CEETOX_H295R_MTT_cell_viability: Viability Assessment in the CeeTox HT-H295R MTT Assay (AID 2283718);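 as to AC50: curve fitted both ways so AC50 may mark viability loss or gain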
# Experimental: CEETOX_H295R is a cell-based, multiplexed-readout assay that uses H295R, a human adrenal gland cell line, with measurements taken at 48 hours after chemical dosing in a 96-well plate.CEETOX_H295R_MTT_cell_viability is one of 23 assay component(s) measured or calculated from the CEETOX_H295R assay. It is designed to make measurements of cell number, a form of viability reporter, as detected with […] signals by MTT cytotoxicity assay technology.The assay component endpoint CEETOX_H295R_MTT_cell_viability was analyzed with bidirectional fitting relation to DMSO as the negative control and baseline of activity. Using a type of viability reporter in the MTT cytotoxicity assay, gain or loss-of-signal activity can be used to monitor cellular processes to understand changes in proliferation. To generalize the intended target to other relatable targets, this assay endpoint is annotated to cell cycle, where the subfamily is proliferation.
# Cell culture and media preparation procedures were conducted in accordance with OECD Test No. 456 guidelines, with minor modifications. H295R cells (ATCC CRL-2128) were expanded for 5 passages and frozen in batches in liquid nitrogen. Prior to the steroidogenesis assay, H295R cells were thawed and passed at least 4 times. The maximum passage was 10. Cells were maintained in a 1:1 mixture of DMEM/F12 supplemented with 5ml/L ITS+ Premix (BD Bioscience) and 12.5 ml/L Nu-Serum (BD Bioscience). After seeding cells into 96-well plates at 50-60% confluency, cells were allowed to adhere overnight. Prior to chemical testing, culture medium was replaced with 175 uL medium containing 10 uM forskolin to stimulate steroidogenesis for 48 hours. Following prestimulation, forskolin medium was replaced with medium containing test chemical solubilized in DMSO (ensuring a final concentration of 0.1% DMSO). Test chemicals were incubated for 48 hours, then the medium was removed and split into 2 vials containing approximately 75uL each, and stored at -80 C prior to hormone analysis. For steroid quantification, media samples were shipped to OpAns, LLC (Durham, NC) on dry ice, and samples were thawed to room temperature prior to liquid-liquid extraction. Steroid hormones were extracted from media samples using methyl tertbutyl ether (MTBE). An extra derivatization with dansyl chloride was included for estrogen (estrone and estradiol) detection only. Steroid hormones were separated by HPLC, eluted using a reverse phase C18 gradient with electrospray positive ionization, followed by quantification by tandem mass spectrometry (MS/MS). Data were acquired on a MassHunter Workstation Acquisition version B03.01 (Agilent Technologies, Inc.) and processed using MassHunter Quantitative Analysis for QQQ. Accuracy was determined for each hormone analyte from 3 standards to determine upper and lower limits of quantification (ULOQ and LLOQ, respectively) using a 7-point standard curve. Precision and accuracy of the extraction and quantification methods were calculated as the percent relative standard deviation (%RSD) of the spiked standards and percent spiked standard recovered, respectively. The goal was to achieve 100% accuracy (i.e., recover all spiked-in standard at quantification with minimal loss during run time) and good precision (i.e., have %RSD <15% to ensure reproducibility). Test medium was removed following chemical exposure, and cell viability was evaluated in the same wells by MTT. MTT procedures were as follows: after removal of test medium, 500 uL of 0.5 mg/ml of 3-[4,5-dimethylthiazol-2-y]2,5-diphenyltetrazoliumbromide solution was added to the cells. Following a 4-hour incubation at 37 C and 5% CO2 to allow formazan-crystal formation, the MTT solution was removed and blue formazan salt crystals were solubilized using 500uL anhydrous isopropanol with shaking for 20 minutes. Absorbance was read at 570 and 650nm using a Packard Fusion microplate reader. […]
Compound,outcome,AC50
CCCCC(CC)COC(=O)c1ccc(N(C)C)cc1 (stereo not drawn),inactive,
Cc1cccc(C)n1,inactive,
CCCCCCCCCCCCC[N+](C)(C)Cc1ccccc1,inactive,
CCCCCCCCCc1ccc(OCCO)cc1,inactive,
CC1CCCCC1,inactive,
CCN(CC)c1ccc(N=Nc2ccccc2)cc1,inactive,
Nc1cccnc1N,inactive,
CCOCOCC,inactive,
N#Cc1ccccc1O,inactive,
Nc1c(Br)cc([N+](=O)[O-])cc1Br,,29.7 µM (active)
CCn1c2ccccc2c2ccccc21,inactive,
O=C(c1ccccc1)c1ccc(Cl)cc1,inactive,
CCN(CC)c1ccc(C=O)cc1,inactive,
Cc1cc(O)c(C(C)(C)C)cc1C(C)(C)C,inactive,
OCCC(O)CO (stereo not drawn),inactive,
CC(C)(C)c1cc(CCC(=O)NCCCCCCNC(=O)CCc2cc(C(C)(C)C)c(O)c(C(C)(C)C)c2)cc(C(C)(C)C)c1O,inactive,
CN1CN(C)CN(C)C1,inactive,
O=C1C=CC(=O)N1c1ccccc1,inactive,
Oc1ccc2c(c1)CCC2,inactive,
O=c1[nH]cccc1O,inactive,
O=C1c2ccccc2C(=O)c2c(Cl)cccc21,inactive,
CSc1ccc(O)cc1C,inactive,
C[C@]12CC[C@H]3C(=CCc4cc(O)ccc43)[C@@H]1CCC2=O,inactive,
